# Among all 39,000 compounds or so, about 3,300 (8.5%) were called active. This is one part of a sample in which actives are shown more often than they occur.
# Tested on: HepG2
# Experiment: cytotoxicity call (relative viability < 0.9)
# Conditions: 10 µM
row,Structure (SMILES),cytotoxicity call
1,C[C@@H]1CN([C@@H](C)CO)C(=O)c2cc(NC(=O)Cn3cnnn3)ccc2O[C@H]1CN(C)C(=O)Nc1cccc2ccccc12,inactive
2,Cc1ccc(S(=O)(=O)N(C)C[C@H]2Oc3c(NS(C)(=O)=O)cccc3C(=O)N([C@H](C)CO)C[C@@H]2C)cc1,inactive
3,C[C@@H]1CN([C@@H](C)CO)S(=O)(=O)c2ccc(/C=C/c3ccccc3)cc2O[C@H]1CN(C)C(=O)Nc1cc(F)ccc1F,inactive
4,C[C@H]1CN([C@@H](C)CO)C(=O)Cc2cc(NC(=O)Cn3cnnn3)ccc2O[C@@H]1CN(C)Cc1ccc(Cl)c(Cl)c1,inactive
5,C[C@H]1CN([C@@H](C)CO)C(=O)c2cccc(NS(=O)(=O)c3cn(C)cn3)c2O[C@@H]1CN(C)Cc1ccc(C(=O)O)cc1,inactive
6,C[C@@H]1CN([C@H](C)CO)C(=O)c2cccc(NC(=O)c3ccncc3)c2O[C@H]1CN(C)S(=O)(=O)c1cccs1,inactive
7,CC(=O)N1CCN(CCOc2ccc(C3CCN(C4=Nn5c(nnc5C(F)(F)F)CC4)CC3)cc2)CC1,active
8,CN(C)CCC=C1c2ccccc2C=Cc2ccccc21.Cl,active
9,C[C@@H]1CN([C@H](C)CO)C(=O)c2cc(NC(=O)CCCCCC(=O)Nc3ccccc3N)ccc2O[C@H]1CN(C)Cc1ccc(-c2ccccc2)cc1,active
10,C[C@@H]1CN([C@@H](C)CO)C(=O)c2cc(NC(=O)CCC(F)(F)F)ccc2O[C@@H](C)CCCCO[C@H]1CN(C)Cc1ccc2c(c1)OCO2,inactive
11,C[C@H]1CN([C@@H](C)CO)C(=O)c2cc(NC(=O)Nc3ccccc3)ccc2O[C@H]1CN(C)C(=O)Nc1cccc2ccccc12,inactive
12,C[C@H]1CN([C@@H](C)CO)C(=O)c2cc(-c3ccc(F)cc3)cnc2O[C@H]1CN(C)C(=O)Cc1ccccn1,inactive
13,C[C@@H]1CN([C@@H](C)CO)C(=O)c2cc(-c3cncnc3)cnc2O[C@H]1CN(C)C(=O)Nc1ccc2c(c1)OCO2,inactive
14,C[C@H]1CN([C@@H](C)CO)C(=O)c2cccc(NS(=O)(=O)c3ccc(Cl)cc3)c2O[C@H]1CN(C)Cc1ccc(Oc2ccccc2)cc1,inactive
15,C[C@@H]1CCCCO[C@H](CN(C)Cc2ccc(Cl)c(Cl)c2)[C@H](C)CN([C@@H](C)CO)C(=O)c2cc(NC(=O)Cc3ccccc3)ccc2O1,inactive
16,CCC1(O)C(=O)OCc2c1cc1n(c2=O)Cc2cc3cc(O)ccc3nc2-1 (stereo not given),inactive
17,CN(C)CCN1CCNCC1,inactive
18,Cc1c(C(N)=O)nnn1-c1ccc(F)cc1,inactive
19,CN1CCc2cccc3c2C1Cc1ccc(O)c(O)c1-3.Cl (stereo not given),active
20,C[C@@H]1CN([C@H](C)CO)C(=O)Cc2cc(NC(=O)Cc3cn(C)c4ccccc34)ccc2O[C@H]1CN(C)Cc1ccc(C(=O)Nc2ccccc2N)cc1,inactive
21,C[C@H]1CN([C@@H](C)CO)C(=O)c2cccc(NC(=O)Nc3cccc4ccccc34)c2O[C@H]1CN(C)C(=O)NC1CCCCC1,inactive
22,C[C@@H]1CN([C@H](C)CO)C(=O)c2cccc(NC(=O)Nc3ccc(C(F)(F)F)cc3)c2O[C@H]1CN(C)Cc1ccc(C(F)(F)F)cc1,active
23,CNC(=N)NCCC[C@@H](N)C(=O)O,inactive

row,Structure (SMILES),cytotoxicity call
1,O=C(C[C@@H]1C[C@@H]2c3cc(NC(=O)Nc4ccc(C(F)(F)F)cc4)ccc3O[C@@H]2[C@@H](CO)O1)NC1CCCCC1,inactive
2,O=C(C[C@H]1CC[C@H]2[C@@H](COC[C@@H](O)CN2S(=O)(=O)c2cccc(Cl)c2)O1)NCc1ccc2c(c1)OCO2,inactive
3,C[C@@H]1CCCCO[C@@H](CN(C)S(C)(=O)=O)[C@@H](C)CN([C@H](C)CO)C(=O)c2cc(NC(=O)c3ccncc3)ccc2O1,inactive
4,Cc1c[nH]c2ccccc12,inactive
5,CCOC(=O)c1c(CN2CCN(Cc3ccccc3)CC2)n(-c2ccccc2)c2cc(Br)c(O)cc12,inactive
6,C[C@@H]1CN([C@H](C)CO)C(=O)c2cccc(NS(=O)(=O)c3ccc(Cl)cc3)c2O[C@@H]1CN(C)C(=O)Nc1ccc(C(F)(F)F)cc1,active
7,Cc1noc(C)c1NC(=O)N(C)C[C@H]1Oc2c(NC(=O)C3CCOCC3)cccc2C(=O)N([C@@H](C)CO)C[C@@H]1C,inactive
8,O=C(C[C@H]1C[C@@H]2c3cc(NC(=O)Cc4ccncc4)ccc3O[C@@H]2[C@H](CO)O1)NCCN1CCCCC1,inactive
9,COc1ccc(NC(=O)N(C)C[C@H]2OCCCC[C@H](C)Oc3ccc(NS(=O)(=O)c4cccs4)cc3C(=O)N([C@H](C)CO)C[C@@H]2C)cc1,inactive
10,COc1ccc(C#Cc2cnc3c(c2)C(=O)N([C@H](C)CO)C[C@H](C)[C@@H](CN(C)C(=O)CN(C)C)O3)cc1,inactive
11,COc1ccc([Si](C)(C)[C@H]2[C@H](CC(=O)N3CCC[C@H]3CO)O[C@@]3(C(=O)N(Cc4cccc(N5C(=O)COc6ccccc65)c4)c4ccccc43)[C@@H]2C)cc1,inactive
12,COc1ccc(CN(C)C[C@H]2Oc3c(NC(=O)Nc4ccc(C(F)(F)F)cc4)cccc3C(=O)N([C@H](C)CO)C[C@H]2C)cc1,inactive
13,COc1ccc(CN(C)C[C@H]2Oc3c(NC(=O)Nc4ccc(C(F)(F)F)cc4)cccc3C(=O)N([C@@H](C)CO)C[C@H]2C)cc1,active
14,C[C@@H]1CN([C@H](C)CO)C(=O)c2cc(NC(=O)Nc3ccc(C(F)(F)F)cc3)ccc2O[C@@H]1CN(C)S(=O)(=O)c1ccc(F)cc1,active
15,COc1ccc(NC(=O)N(C)C[C@@H]2Oc3c(NC(=O)C4CCOCC4)cccc3C(=O)N([C@H](C)CO)C[C@@H]2C)cc1,inactive
16,C[C@@H]1CN([C@@H](C)CO)C(=O)c2cc(NS(=O)(=O)c3cccs3)ccc2O[C@@H](C)CCCCO[C@@H]1CN(C)C(=O)Nc1cccc2ccccc12,inactive
17,C[C@H](CO)N1C[C@H](C)[C@H](CN(C)Cc2ccc(Oc3ccccc3)cc2)Oc2ccc(NC(=O)CCCN(C)C)cc2C1=O,active
18,COc1ccc(NC(=O)Nc2cccc3c2O[C@@H](CN(C)Cc2ccc(C(F)(F)F)cc2)[C@@H](C)CN([C@H](C)CO)C3=O)cc1,inactive
19,CC(C)(C)c1ccc(CSCc2nc3ccccc3[nH]2)cc1,active
20,COc1ccc(S(=O)(=O)N(C)C[C@H]2Oc3c(NC(=O)NC(C)C)cccc3C(=O)N([C@H](C)CO)C[C@@H]2C)cc1,inactive
21,CCc1nc2ccc(C(=O)Nc3cc(-c4ccccc4)ccc3OC)cn2c1N(C)CCCc1ccccc1,inactive
22,C=CCC[C@@H](Cc1ccc(F)cc1)C(=O)OC[C@@H](Cc1c[nH]c2ccccc12)NC(=O)[C@H](CC=C)CC(=O)N[C@@H](CO)Cc1ccccc1,inactive
23,Cc1ccc(S(=O)(=O)Nc2ccc3c(c2)CC(=O)N([C@@H](C)CO)C[C@@H](C)[C@@H](CN(C)Cc2ccncc2)O3)cc1,inactive

row,Structure (SMILES),cytotoxicity call
1,C[C@H](CO)N1C[C@H](C)[C@H](CN(C)S(=O)(=O)c2ccc(Cl)cc2)OCCCC[C@H](C)Oc2ccc(NS(=O)(=O)c3cccs3)cc2C1=O,inactive
2,NC(=O)COc1ccccc1,inactive
3,O=C(CCCCCCC(=O)Nc1ccc([C@H]2O[C@@H](CSc3ccncc3)C[C@@H](c3ccccc3)O2)cc1)NO,inactive
4,C[C@@H]1CN([C@H](C)CO)C(=O)c2cccc(NC(=O)c3ccncc3)c2O[C@H]1CN(C)Cc1ccc(C(=O)O)cc1,inactive
5,C[C@H](CO)N1C[C@H](C)[C@@H](CN(C)C(=O)Cc2ccccc2)Oc2cc(-c3cncnc3)ccc2S1(=O)=O,inactive
6,O=C(C[C@@H]1C[C@H]2c3cc(NC(=O)c4ccc5c(c4)OCO5)ccc3O[C@H]2[C@@H](CO)O1)NCc1ccccn1,inactive
7,C[C@H]1CN([C@@H](C)CO)S(=O)(=O)c2ccc(C#Cc3cccnc3)cc2O[C@@H]1CN(C)C(=O)Nc1ccc2c(c1)OCO2,inactive
8,C[C@H](CO)N1C[C@H](C)[C@@H](CN(C)C(=O)Nc2cccc3ccccc23)Oc2c(NC(=O)Nc3ccc(C(F)(F)F)cc3)cccc2C1=O,inactive
9,C[C@H]([C@@H](N)C(=O)N[C@H](C(=O)O)[C@H]1O[C@@H](n2ccc(O)cc2=O)[C@@H](O)[C@H]1O)[C@@H](C)c1ccc(O)cn1,inactive
10,C[C@@H]1CCCCO[C@@H](CN(C)C(=O)C2CCCCC2)[C@@H](C)CN([C@H](C)CO)C(=O)c2cc(NS(=O)(=O)c3cccs3)ccc2O1,active
11,CO[C@H]1CN(C)C(=O)c2cc(NS(=O)(=O)CC(F)(F)F)ccc2OC[C@@H](C)N(Cc2ccccn2)C[C@@H]1C,inactive
12,C=CCNc1ncnc2c1cnn2C,inactive
13,COc1ccc2c3c(n(c2c1)C)[C@@H](CO)N(Cc1cc(cc(c1)OC)OC)C[C@]13CN(C1)S(=O)(=O)c1cn(cn1)C,inactive
14,O=C(OC1Cc2c(O)cc(O)cc2OC1c1ccc(O)c(O)c1)c1cc(O)c(O)c(O)c1 (stereo not given),inactive
15,COc1ccc(NC(=O)Nc2ccc3c(c2)C(=O)N([C@@H](C)CO)C[C@@H](C)[C@H](CN(C)C(=O)Nc2ccccc2)OCCCC[C@H](C)O3)cc1,inactive
16,C[C@@H]1CN([C@H](C)CO)C(=O)c2cc(NC(=O)c3ccccc3)ccc2O[C@@H](C)CCCCO[C@H]1CN(C)S(=O)(=O)c1ccccc1,active
17,COCCOC(=O)N1C(=O)[C@@]2(c3cc(C#CC4(O)CCCCCC4)ccc31)[C@H](c1ccc(OCCO)cc1)N1[C@H](c3ccccc3)[C@H](c3ccccc3)OC(=O)[C@H]1[C@@H]2C(=O)N1CCN(c2ncccn2)CC1,inactive
18,COc1cccc2c1C(=O)c1c(O)c3c(c(O)c1C2=O)C[C@](O)(C(=O)CO)C[C@H]3O[C@H]1C[C@@H](N)[C@@H](O)[C@@H](C)O1,active
19,CC(C)NC(=O)Nc1ccc2c(c1)C(=O)N([C@@H](C)CO)C[C@@H](C)[C@H](CN(C)Cc1ccc(Oc3ccccc3)cc1)O2,inactive
20,C[C@H]1CN([C@@H](C)CO)C(=O)c2cccc(NC(=O)c3cnccn3)c2O[C@@H]1CN(C)C(=O)Nc1ccc(F)cc1,inactive
21,C[C@@H]1CCCCO[C@H](CN(C)C(=O)Nc2ccc(F)cc2)[C@H](C)CN([C@@H](C)CO)C(=O)c2cc(NS(=O)(=O)c3ccc(F)cc3)ccc2O1,inactive
22,C[C@@H]1CN([C@@H](C)CO)C(=O)c2cccc(NC(=O)Nc3cccc4ccccc34)c2O[C@@H]1CN(C)Cc1ccc(C(=O)Nc2ccccc2N)cc1,inactive
23,C[C@H]1CN([C@@H](C)CO)C(=O)Cc2cc(NC(=O)CCC(F)(F)F)ccc2O[C@@H]1CN(C)Cc1ccc(C(F)(F)F)cc1,inactive

# Reference: the antibiotic and cytotoxicity screens of Wong et al. (2023)
